According to publication PMC7862700, “An all-to-all approach to the identification of sequence-specific readers for epigenetic DNA modifications on cytosine”:

Columns and labels:
Test in all cases: DAPPL (digital affinity profiling via proximity ligation, sequencing); 10 mM Tris-HCl pH 7.5, 50 mM NaCl, 1 mM DTT, 4% glycerol, room temperature, 30 min; GST-TFs on glutathione beads, 16-mer random dsDNA library, 0.1% formaldehyde crosslink after washing; high values mean tight binding
[1] = molecular target: T1, FLI1 (Homo sapiens, UniProt Q01543 1-452); settings: protein: recombinant; tags: N-terminal GST; dsDNA, one strand shown
T1 sequence: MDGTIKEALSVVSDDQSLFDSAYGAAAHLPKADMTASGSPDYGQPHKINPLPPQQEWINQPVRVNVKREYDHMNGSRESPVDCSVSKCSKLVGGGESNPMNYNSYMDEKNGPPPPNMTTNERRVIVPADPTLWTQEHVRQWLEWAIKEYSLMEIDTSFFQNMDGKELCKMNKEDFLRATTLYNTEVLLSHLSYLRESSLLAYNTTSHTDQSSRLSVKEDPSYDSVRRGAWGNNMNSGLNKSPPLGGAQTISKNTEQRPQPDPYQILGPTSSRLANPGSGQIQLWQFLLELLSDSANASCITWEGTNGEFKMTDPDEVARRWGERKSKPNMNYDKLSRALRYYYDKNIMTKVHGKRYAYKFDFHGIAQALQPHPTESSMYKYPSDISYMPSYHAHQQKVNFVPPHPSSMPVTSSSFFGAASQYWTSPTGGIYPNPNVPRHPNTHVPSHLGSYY
In short: (§1)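 Sequencing on an Illumina NextSeq500 followed washing, crosslinking with 0.1% formaldehyde, proximity ligation (BsaI/T4 ligase, 1 h, 37 °C) and PCR amplification of pools that had been incubated for 30 min at room temperature with 200 nmole of a random double-stranded 16-mer DNA library in Tris/NaCl/DTT/glycerol buffer. Each pool held DNA-barcoded human transcription factors, expressed in yeast as GST fusions and captured on glutathione beads, plus a tag-only sample. Binding signal is a hexamer's read frequency for a factor divided by its frequency in the tag-only sample.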

[2] = molecular target: T2, ELK1 (Homo sapiens, UniProt P19419 1-428); settings: protein: recombinant; tags: N-terminal GST; dsDNA, one strand shown
T2 sequence: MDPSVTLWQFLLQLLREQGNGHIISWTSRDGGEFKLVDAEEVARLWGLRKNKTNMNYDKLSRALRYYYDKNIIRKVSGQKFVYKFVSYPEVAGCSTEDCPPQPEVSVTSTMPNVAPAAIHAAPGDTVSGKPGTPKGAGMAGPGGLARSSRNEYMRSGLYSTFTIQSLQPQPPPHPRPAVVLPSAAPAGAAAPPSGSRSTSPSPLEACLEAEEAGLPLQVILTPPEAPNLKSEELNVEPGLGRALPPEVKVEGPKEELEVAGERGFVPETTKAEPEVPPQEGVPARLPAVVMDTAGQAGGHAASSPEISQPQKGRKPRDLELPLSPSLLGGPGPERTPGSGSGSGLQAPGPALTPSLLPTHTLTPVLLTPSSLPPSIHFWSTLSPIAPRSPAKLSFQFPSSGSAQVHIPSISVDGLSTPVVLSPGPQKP
In short: as §1

[3] = molecular target: T3, GABPA (Homo sapiens, UniProt Q06546 1-454); settings: protein: recombinant; tags: N-terminal GST; dsDNA, one strand shown
T3 sequence: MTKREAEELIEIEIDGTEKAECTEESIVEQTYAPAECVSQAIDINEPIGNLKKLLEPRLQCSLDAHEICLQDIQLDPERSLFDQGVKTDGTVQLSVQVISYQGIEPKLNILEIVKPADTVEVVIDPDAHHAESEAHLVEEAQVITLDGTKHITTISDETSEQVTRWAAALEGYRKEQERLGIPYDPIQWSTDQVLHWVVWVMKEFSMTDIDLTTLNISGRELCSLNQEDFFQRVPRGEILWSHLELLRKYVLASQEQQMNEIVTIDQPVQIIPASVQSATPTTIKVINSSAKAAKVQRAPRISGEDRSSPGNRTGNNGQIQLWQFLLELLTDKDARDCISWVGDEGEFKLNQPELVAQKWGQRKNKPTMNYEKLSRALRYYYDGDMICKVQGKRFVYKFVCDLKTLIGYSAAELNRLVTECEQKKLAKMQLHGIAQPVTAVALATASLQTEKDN
In short: as §1

[4] = molecular target: T4, ERG (Homo sapiens, UniProt P11308 1-479); settings: protein: recombinant; tags: N-terminal GST; dsDNA, one strand shown
T4 sequence: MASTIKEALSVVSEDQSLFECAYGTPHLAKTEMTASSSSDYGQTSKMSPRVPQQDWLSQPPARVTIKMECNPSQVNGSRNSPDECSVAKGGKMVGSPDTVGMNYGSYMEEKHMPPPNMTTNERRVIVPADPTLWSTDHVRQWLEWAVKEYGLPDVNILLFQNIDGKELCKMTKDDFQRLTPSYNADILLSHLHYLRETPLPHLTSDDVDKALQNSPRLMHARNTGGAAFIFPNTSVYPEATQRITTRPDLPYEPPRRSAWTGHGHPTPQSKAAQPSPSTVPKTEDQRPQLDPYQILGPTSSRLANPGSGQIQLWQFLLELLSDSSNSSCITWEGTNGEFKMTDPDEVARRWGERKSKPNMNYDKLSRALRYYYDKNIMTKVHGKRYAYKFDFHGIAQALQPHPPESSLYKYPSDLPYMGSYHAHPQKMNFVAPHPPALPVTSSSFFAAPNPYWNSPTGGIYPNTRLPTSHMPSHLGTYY
In short: as §1

[5] = molecular target: ELF1 (Homo sapiens, UniProt P32519 1-619); settings: protein: recombinant; tags: N-terminal GST; dsDNA, one strand shown
In short: as §1

[6] = molecular target: T5, EHF (Homo sapiens, UniProt Q9NZC4 1-300); settings: protein: recombinant; tags: N-terminal GST; dsDNA, one strand shown
T5 sequence: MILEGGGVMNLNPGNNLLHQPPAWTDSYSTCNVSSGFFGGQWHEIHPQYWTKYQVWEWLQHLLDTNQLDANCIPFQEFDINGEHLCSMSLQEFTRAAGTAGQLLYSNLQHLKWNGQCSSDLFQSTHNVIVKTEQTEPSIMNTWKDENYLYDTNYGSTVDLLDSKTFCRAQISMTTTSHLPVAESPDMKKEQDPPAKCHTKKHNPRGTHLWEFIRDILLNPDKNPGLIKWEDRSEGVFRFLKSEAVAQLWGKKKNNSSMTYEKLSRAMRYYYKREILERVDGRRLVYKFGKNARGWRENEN
In short: as §1

[7] = molecular target: SPI1 (Homo sapiens, UniProt P17947 1-270); settings: protein: recombinant; tags: N-terminal GST; dsDNA, one strand shown
In short: as §1

[8] = molecular target: SPIB (Homo sapiens, UniProt Q01892 1-262); settings: protein: recombinant; tags: N-terminal GST; dsDNA, one strand shown
In short: as §1

[9] = molecular target: T6, ELK3 (Homo sapiens, UniProt P41970 1-407); settings: protein: recombinant; tags: N-terminal GST; dsDNA, one strand shown
T6 sequence: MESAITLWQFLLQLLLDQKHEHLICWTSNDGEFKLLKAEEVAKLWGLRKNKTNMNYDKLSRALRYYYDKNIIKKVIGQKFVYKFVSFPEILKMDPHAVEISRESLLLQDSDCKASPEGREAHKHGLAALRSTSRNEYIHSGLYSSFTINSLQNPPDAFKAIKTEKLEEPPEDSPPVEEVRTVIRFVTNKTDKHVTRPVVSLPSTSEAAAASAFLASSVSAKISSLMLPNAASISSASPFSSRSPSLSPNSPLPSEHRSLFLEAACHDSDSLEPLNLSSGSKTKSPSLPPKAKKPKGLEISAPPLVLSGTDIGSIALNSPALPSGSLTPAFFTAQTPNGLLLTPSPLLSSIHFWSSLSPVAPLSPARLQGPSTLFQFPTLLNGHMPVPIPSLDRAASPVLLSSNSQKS
In short: as §1

[10] = molecular target: T7, FEV (Homo sapiens, UniProt Q99581 1-238); settings: protein: recombinant; tags: N-terminal GST; dsDNA, one strand shown
T7 sequence: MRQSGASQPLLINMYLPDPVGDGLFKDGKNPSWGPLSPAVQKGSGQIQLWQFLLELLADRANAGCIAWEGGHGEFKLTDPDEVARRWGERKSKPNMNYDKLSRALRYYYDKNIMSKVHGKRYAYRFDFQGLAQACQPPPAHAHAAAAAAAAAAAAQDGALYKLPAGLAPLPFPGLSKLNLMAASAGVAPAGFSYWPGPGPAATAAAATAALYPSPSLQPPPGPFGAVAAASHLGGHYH
In short: as §1

[11] = molecular target: ETV5 (Homo sapiens, UniProt P41161 1-510); settings: protein: recombinant; tags: N-terminal GST; dsDNA, one strand shown
In short: as §1

[12] = molecular target: HSF1 (Homo sapiens, UniProt Q00613 1-529); settings: protein: recombinant; tags: N-terminal GST; chain copies: 3; dsDNA, one strand shown
In short: as §1

[13] = molecular target: T8, SPIC (Homo sapiens, UniProt Q8N5J4 1-248); settings: protein: recombinant; tags: N-terminal GST; dsDNA, one strand shown
T8 sequence: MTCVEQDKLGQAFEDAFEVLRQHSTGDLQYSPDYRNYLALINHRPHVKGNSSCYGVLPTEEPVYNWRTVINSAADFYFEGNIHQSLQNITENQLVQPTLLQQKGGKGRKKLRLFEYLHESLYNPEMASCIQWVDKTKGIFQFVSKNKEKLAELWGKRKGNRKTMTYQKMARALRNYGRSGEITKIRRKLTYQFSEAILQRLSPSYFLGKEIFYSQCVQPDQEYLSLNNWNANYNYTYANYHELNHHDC
In short: as §1

[14] = molecular target: ELF4 (Homo sapiens, UniProt Q99607 1-663); settings: protein: recombinant; tags: N-terminal GST; dsDNA, one strand shown
In short: as §1

[15] = molecular target: T9, ELK4 (Homo sapiens, UniProt P28324-2 1-405); settings: protein: recombinant; tags: N-terminal GST; dsDNA, one strand shown
T9 sequence: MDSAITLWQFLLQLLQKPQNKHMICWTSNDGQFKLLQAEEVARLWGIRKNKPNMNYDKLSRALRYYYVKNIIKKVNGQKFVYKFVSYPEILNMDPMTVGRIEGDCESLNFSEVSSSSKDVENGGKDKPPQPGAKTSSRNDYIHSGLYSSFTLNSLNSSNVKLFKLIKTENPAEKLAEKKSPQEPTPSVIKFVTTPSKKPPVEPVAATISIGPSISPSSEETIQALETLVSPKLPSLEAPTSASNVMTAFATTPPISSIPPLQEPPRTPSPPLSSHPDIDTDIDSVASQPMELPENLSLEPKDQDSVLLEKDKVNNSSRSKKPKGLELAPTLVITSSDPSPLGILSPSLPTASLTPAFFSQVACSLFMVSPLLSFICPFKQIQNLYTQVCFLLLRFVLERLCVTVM
In short: as §1

[16] = molecular target: T10, ETV2 (Homo sapiens, UniProt O00321 1-342); settings: protein: recombinant; tags: N-terminal GST; dsDNA, one strand shown
T10 sequence: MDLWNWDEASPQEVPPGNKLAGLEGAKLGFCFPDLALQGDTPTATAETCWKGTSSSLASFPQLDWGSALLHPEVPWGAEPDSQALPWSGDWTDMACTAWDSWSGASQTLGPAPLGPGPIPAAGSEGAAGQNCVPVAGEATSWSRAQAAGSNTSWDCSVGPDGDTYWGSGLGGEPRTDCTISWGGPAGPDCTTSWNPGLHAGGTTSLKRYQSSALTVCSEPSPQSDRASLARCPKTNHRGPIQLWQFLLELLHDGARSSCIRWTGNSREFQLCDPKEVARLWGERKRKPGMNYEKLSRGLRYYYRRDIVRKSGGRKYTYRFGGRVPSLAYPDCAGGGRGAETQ
In short: as §1

[17] = molecular target: T11, ELF3 (Homo sapiens, UniProt P78545 1-371); settings: protein: recombinant; tags: N-terminal GST; dsDNA, one strand shown
T11 sequence: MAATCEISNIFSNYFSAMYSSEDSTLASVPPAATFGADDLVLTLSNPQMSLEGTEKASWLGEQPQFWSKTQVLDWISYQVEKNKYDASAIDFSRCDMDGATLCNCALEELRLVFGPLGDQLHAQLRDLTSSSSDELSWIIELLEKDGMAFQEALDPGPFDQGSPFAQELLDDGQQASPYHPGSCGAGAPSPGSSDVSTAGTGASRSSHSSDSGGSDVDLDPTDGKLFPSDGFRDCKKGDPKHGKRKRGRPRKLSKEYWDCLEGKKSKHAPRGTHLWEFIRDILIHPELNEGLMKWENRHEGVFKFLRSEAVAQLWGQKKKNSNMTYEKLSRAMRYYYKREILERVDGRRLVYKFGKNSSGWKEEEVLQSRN
In short: as §1

[18] = molecular target: CRX (Homo sapiens, UniProt O43186 1-299); settings: protein: recombinant; tags: N-terminal GST; dsDNA, one strand shown
In short: as §1

[19] = molecular target: ETV1 (Homo sapiens, UniProt P50549 1-477); settings: protein: recombinant; tags: N-terminal GST; dsDNA, one strand shown
In short: as §1

Sequence of ELF1 (P32519 whole entry): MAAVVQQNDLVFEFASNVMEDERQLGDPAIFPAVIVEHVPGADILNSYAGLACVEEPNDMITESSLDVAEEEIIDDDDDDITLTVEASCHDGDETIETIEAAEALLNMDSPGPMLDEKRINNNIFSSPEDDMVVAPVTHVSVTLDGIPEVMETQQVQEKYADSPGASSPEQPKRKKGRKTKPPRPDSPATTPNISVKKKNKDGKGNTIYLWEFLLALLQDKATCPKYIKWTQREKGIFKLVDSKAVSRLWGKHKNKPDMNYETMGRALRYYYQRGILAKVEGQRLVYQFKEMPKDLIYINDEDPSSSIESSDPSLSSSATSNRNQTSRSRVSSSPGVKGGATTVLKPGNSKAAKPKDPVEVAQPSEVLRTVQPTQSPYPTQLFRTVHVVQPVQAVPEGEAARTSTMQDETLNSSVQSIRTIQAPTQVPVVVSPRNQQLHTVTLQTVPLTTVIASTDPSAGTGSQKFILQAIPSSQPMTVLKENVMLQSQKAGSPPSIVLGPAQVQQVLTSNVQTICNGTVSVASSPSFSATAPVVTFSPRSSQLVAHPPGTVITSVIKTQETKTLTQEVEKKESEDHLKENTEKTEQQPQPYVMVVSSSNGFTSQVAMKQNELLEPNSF
Sequence of ETV5 (P41161 whole entry): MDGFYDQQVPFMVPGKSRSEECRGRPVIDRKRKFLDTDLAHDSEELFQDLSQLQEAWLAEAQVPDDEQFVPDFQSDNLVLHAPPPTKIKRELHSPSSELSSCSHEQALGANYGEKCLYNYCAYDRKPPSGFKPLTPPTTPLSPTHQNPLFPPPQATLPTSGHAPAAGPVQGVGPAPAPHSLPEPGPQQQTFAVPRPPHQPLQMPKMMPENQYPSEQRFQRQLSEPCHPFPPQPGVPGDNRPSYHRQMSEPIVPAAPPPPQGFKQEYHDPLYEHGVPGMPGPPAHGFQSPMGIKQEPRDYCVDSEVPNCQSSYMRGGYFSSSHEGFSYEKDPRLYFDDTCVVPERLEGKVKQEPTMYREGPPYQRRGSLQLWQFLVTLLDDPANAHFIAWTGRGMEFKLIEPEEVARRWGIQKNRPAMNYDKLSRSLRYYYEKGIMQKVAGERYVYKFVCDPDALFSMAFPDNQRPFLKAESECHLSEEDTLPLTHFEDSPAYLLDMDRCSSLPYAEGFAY
Sequence of HSF1 (Q00613 whole entry): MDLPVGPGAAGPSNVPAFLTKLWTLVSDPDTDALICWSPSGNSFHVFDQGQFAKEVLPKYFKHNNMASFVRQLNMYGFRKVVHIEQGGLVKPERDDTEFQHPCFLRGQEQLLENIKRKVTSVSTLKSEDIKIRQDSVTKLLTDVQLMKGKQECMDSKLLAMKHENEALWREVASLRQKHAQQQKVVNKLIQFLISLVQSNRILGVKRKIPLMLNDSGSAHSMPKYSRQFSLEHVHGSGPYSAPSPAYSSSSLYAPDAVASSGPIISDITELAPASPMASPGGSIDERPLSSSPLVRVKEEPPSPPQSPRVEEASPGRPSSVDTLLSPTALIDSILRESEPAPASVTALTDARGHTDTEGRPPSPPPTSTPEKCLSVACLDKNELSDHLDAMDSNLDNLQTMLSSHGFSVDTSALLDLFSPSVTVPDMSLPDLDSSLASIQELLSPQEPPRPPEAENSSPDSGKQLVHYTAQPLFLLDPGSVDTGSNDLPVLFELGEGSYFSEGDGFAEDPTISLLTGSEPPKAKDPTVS
Sequence of ELF4 (Q99607 whole entry): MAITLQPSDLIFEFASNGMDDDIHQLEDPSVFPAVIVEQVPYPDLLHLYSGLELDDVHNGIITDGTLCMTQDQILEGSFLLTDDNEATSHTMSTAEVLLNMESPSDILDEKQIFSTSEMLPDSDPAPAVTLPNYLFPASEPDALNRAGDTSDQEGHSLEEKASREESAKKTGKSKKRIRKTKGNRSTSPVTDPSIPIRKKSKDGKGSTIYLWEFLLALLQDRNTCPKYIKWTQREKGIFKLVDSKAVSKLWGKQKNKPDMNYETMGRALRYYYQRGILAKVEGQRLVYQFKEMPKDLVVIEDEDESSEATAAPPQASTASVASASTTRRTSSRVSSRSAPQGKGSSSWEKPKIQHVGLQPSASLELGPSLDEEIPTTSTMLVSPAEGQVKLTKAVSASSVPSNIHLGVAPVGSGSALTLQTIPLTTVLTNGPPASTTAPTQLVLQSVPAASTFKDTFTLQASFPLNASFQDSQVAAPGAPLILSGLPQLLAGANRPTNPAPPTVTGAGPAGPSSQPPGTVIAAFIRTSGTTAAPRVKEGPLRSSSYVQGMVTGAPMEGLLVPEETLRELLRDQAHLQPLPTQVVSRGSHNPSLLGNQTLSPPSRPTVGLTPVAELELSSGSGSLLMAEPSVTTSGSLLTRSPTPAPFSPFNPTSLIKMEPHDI
Sequence of CRX (O43186 whole entry): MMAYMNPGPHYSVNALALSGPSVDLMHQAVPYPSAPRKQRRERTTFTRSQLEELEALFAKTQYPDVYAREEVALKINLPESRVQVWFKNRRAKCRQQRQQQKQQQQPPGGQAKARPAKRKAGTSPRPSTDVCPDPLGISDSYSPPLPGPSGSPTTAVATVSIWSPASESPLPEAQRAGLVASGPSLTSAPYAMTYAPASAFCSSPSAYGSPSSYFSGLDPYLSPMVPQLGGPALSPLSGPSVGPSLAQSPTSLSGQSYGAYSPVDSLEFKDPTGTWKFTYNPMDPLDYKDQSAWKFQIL
Sequence of SPIB (Q01892 whole entry): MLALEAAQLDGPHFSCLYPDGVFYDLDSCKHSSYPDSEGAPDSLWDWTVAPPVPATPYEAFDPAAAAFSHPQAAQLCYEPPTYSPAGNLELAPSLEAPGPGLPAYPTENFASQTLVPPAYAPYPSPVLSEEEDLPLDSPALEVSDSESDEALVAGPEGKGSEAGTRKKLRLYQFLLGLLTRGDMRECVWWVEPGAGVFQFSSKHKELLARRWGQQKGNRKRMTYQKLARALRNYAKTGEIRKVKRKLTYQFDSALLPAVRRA
Sequence of ETV1 (P50549 whole entry): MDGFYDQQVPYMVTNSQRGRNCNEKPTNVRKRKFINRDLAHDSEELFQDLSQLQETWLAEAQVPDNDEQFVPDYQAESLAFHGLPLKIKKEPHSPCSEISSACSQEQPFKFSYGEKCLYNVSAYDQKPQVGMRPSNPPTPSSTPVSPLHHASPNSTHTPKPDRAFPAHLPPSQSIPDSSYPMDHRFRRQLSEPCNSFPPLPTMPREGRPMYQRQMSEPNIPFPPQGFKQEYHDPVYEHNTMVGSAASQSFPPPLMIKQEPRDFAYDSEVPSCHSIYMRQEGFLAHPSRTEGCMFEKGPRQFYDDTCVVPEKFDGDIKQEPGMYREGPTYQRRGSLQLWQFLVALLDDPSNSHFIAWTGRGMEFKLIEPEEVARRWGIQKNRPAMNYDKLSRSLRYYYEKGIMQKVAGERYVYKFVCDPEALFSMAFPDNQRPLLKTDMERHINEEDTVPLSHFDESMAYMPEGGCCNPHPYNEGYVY

TTCGCT
binding signal [1]: 1.19 fold enrichment (6-mer frequency, TF over GST control)
binding signal [2]: 1.17 fold enrichment (6-mer frequency, TF over GST control)
binding signal [3]: 1.32 fold enrichment (6-mer frequency, TF over GST control)
binding signal [4]: 1.28 fold enrichment (6-mer frequency, TF over GST control)
binding signal [5]: 1.18 fold enrichment (6-mer frequency, TF over GST control)
binding signal [6]: 1.07 fold enrichment (6-mer frequency, TF over GST control)
binding signal [7]: 1.16 fold enrichment (6-mer frequency, TF over GST control)
binding signal [8]: 1.47 fold enrichment (6-mer frequency, TF over GST control)
binding signal [9]: 1.45 fold enrichment (6-mer frequency, TF over GST control)
binding signal [10]: 1.2 fold enrichment (6-mer frequency, TF over GST control)
binding signal [11]: 1.24 fold enrichment (6-mer frequency, TF over GST control)
binding signal [12]: 1.29 fold enrichment (6-mer frequency, TF over GST control)
binding signal [13]: 1.08 fold enrichment (6-mer frequency, TF over GST control)
binding signal [14]: 1.36 fold enrichment (6-mer frequency, TF over GST control)
binding signal [15]: 1.29 fold enrichment (6-mer frequency, TF over GST control)
binding signal [16]: 1.49 fold enrichment (6-mer frequency, TF over GST control)
binding signal [17]: 1.26 fold enrichment (6-mer frequency, TF over GST control)
binding signal [18]: 1.13 fold enrichment (6-mer frequency, TF over GST control)
binding signal [19]: 1.27 fold enrichment (6-mer frequency, TF over GST control)
